Here are results for 44 molecules from paper PMC4336329 (PLoS ONE, 2015).

Structures are written as SMILES. Hit rate of the full screen: of about 310,000 compounds, about 14,000 (4.5%) showed an effect of 50% or more. Effects have a minus sign here. The full list was thinned out, with strong results kept by preference.
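Further: peak tail current of the secondary pulse compared with the same well before compound.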

human ether-à-go-go-related gene (hERG) potassium channel, sequence (Q12809 whole entry, looked up): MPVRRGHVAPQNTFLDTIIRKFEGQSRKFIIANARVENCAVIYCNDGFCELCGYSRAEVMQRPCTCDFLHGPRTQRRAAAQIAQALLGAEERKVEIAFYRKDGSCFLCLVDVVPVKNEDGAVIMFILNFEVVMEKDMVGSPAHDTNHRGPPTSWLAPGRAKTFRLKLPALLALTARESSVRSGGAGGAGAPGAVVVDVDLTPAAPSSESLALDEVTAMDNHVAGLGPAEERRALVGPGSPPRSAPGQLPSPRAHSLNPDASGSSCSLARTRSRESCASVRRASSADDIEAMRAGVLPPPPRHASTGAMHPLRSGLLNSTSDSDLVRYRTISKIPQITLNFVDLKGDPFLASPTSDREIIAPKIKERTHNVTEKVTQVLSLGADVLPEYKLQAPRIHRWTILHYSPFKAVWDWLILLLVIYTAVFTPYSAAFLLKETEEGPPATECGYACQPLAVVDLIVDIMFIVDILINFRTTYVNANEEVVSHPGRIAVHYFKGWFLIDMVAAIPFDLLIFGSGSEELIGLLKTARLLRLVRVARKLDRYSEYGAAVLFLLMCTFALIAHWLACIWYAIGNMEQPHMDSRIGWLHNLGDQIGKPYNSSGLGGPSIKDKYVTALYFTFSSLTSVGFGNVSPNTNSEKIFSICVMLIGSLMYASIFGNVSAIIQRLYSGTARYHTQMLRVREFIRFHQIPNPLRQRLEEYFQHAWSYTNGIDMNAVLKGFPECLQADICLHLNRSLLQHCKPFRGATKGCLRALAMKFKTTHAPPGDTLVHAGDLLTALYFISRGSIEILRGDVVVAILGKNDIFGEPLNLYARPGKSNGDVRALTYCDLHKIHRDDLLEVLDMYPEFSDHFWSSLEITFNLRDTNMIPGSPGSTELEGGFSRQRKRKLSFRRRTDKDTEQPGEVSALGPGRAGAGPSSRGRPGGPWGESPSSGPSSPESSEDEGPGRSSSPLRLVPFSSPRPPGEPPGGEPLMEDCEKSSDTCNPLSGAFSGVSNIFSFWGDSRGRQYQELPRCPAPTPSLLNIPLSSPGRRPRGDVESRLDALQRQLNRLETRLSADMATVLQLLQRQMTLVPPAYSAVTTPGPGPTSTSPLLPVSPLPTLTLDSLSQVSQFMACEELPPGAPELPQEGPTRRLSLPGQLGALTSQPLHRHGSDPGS

This assay addresses human ether-à-go-go-related gene (hERG) potassium channel (human, UniProt Q12809). The assay is described as follows: primary screen, population patch clamp on CHO cells stably expressing hERG; higher = less effect of the substance.
On to `CCOC(=O)c1oc2ccccc2c1NC(=O)COC`, for which the “hERG current change (%, negative = inhibition) at 10uM” value was -12.2%. The figure for `CCOC(=O)CN/C=C(\C#N)c1ccccc1` is 16.2%; for `COc1cccc(C(=O)N2CCN(C(=O)Cc3ccccc3)CC2)c1.O=C(O)C(=O)O` it is -0.00122%; for `CC(=O)N1CCN(c2ccc(NC(=O)c3ccc4c(c3)OCCO4)cc2Cl)CC1` it is -64.7%.

On to `CCCCC(O)CN1CCC(c2ccccc2)CC1` (centres unmarked), for which the “hERG current change (%, negative = inhibition) at 10uM” value is -56.6%. As for `COc1ccc(-c2cc(C(=O)NCc3cccs3)no2)cc1`, the “hERG current change (%, negative = inhibition) at 10uM” value is 7.1%. With `CCN(C(=O)COC(=O)c1cc(S(=O)(=O)N2CCOCC2)c(Cl)cc1Cl)C1CCS(=O)(=O)C1` (centres unmarked), the “hERG current change (%, negative = inhibition) at 10uM” value is 9.86%. Regarding `COc1ccc(-n2nc3c(c2NC(=O)COc2cccc(OC)c2)CS(=O)(=O)C3)cc1`, the “hERG current change (%, negative = inhibition) at 10uM” value is recorded as -29.5%. Turning to `CCCN1CCC(=NNC(=O)c2ccc(Br)o2)CC1`, the “hERG current change (%, negative = inhibition) at 10uM” value is recorded as -7.22%.

On to `O=C(O)COc1ccccc1/C=N/NC(=O)c1ccc2c(c1)OCCO2`, for which the “hERG current change (%, negative = inhibition) at 10uM” value was -2.93%. `CCC(C)(C)n1nnnc1C(c1ccc(OC)c(OC)c1)N1CCN(c2ccccc2)CC1` (centres unmarked): the “hERG current change (%, negative = inhibition) at 10uM” value is listed as -39.5%.

For the molecule `Fc1ccc(-c2nnc(Cc3nnc(-c4ccc(F)cc4)o3)o2)cc1`, the “hERG current change (%, negative = inhibition) at 10uM” value is listed as 10.8%. The figure for `Cl.N=c1n(CCN2CCCCC2)c2ccccc2n1CC(O)c1ccco1` (centres unmarked) is -55.2%. With `COCC(=O)N1CCC(n2nnc3cc(C(F)(F)F)ccc32)CC1`, the “hERG current change (%, negative = inhibition) at 10uM” value is listed as -22%.

Consider `O=S(=O)(NCC(c1cccnc1)N1CCN(Cc2ccccc2)CC1)c1cc(F)ccc1F` (centres unmarked), for which the “hERG current change (%, negative = inhibition) at 10uM” value is -69.1%.

Consider `O=[N+]([O-])c1ccc(Sc2n[nH]c(-c3ccncc3)n2)nc1`, for which the “hERG current change (%, negative = inhibition) at 10uM” value is given as 14.4%.

`Cn1nc(-c2ccccc2)c(CSc2ccccc2Cl)c1Cl`: the “hERG current change (%, negative = inhibition) at 10uM” value is given as 6.46%. For `COc1ccc(C)cc1NC(=O)CCN1CCCC1`, the “hERG current change (%, negative = inhibition) at 10uM” value was found to be 2.36%.

`CN1CCN(C(=O)C2=C[C@@H](C3CCCCC3)C[C@@H](OCc3ccc(CO)cc3)O2)CC1`: the “hERG current change (%, negative = inhibition) at 10uM” value was -13.6%. Consider `CC(=O)Nc1sc(-c2ccccc2)nc1-c1ccccc1`, for which the “hERG current change (%, negative = inhibition) at 10uM” value amounted to 14%. In the case of `Cc1cccc(N(CC(O)CN2CCCC2)S(=O)(=O)c2ccccc2)c1` (centres unmarked), the “hERG current change (%, negative = inhibition) at 10uM” value was -57%. In the case of `CSc1nnc(SCC#N)s1`, the “hERG current change (%, negative = inhibition) at 10uM” value is 8.95%.

Regarding `CCOCCCNCc1cccc(OCc2ccc(F)cc2)c1`, the “hERG current change (%, negative = inhibition) at 10uM” value was -50.1%. Turning to `COC(=O)[C@H](CC(C)C)NC(=O)Nc1ccccc1F`, the “hERG current change (%, negative = inhibition) at 10uM” value is on record as 16.6%.

Consider `CN1CCc2nc3sc(C(=O)NC4CC4)c(N)c3cc2C1`, for which the “hERG current change (%, negative = inhibition) at 10uM” value was 9.22%.

Take `CCCCn1c(C)c(C(=O)OCC)c2c(CN3CCCC3)c(O)ccc21`: the “hERG current change (%, negative = inhibition) at 10uM” value was -72%. The figure for `Cc1nc(SCC(N)=O)[nH]c(=O)c1Cc1ccc(OC(C)C)cc1` is 3.98%. The figure for `CCCCCn1c(N2CCN(Cc3ccccc3)CC2)nc2c1c(=O)[nH]c(=O)n2C` is -74.8%; for `CC(C(=O)OCC(=O)c1cccc([N+](=O)[O-])c1)N1C(=O)C2C3CCC(C3)C2C1=O` (centres unmarked) it is 2.55%. The figure for `COCCNC(=O)C(c1ccc(F)cc1)N(C(=O)CCC(=O)Nc1ccccn1)c1cccc(C)c1` (centres unmarked) is 16.2%; for `Cc1ccc(NS(=O)(=O)c2cccs2)c(C)c1` it is -2.42%.

For `COc1ccc(Cn2c(=S)[nH]c3cc(C(=O)NCc4cccnc4)ccc3c2=O)cc1`, the “hERG current change (%, negative = inhibition) at 10uM” value was determined as 12.3%. For `CC(C)(CC(=O)OCC(=O)Nc1ccccc1F)CC1=NS(=O)(=O)c2ccccc2N1`, the “hERG current change (%, negative = inhibition) at 10uM” value is 0.85%. Turning to `OCCC1CN(Cc2ccccc2-c2ccco2)CCN1Cc1ccsc1` (centres unmarked), the “hERG current change (%, negative = inhibition) at 10uM” value was -51%. `CCOc1cc(CN2CCc3c([nH]c4ccccc34)C2)ccc1OC`: the “hERG current change (%, negative = inhibition) at 10uM” value is -19%. For `CCOC(=O)C1CCCN(C(=O)Cn2cnc3c2c(=O)n(C)c(=O)n3C)C1` (centres unmarked), the “hERG current change (%, negative = inhibition) at 10uM” value is given as 20.3%. `O=C(Nc1cccc(-c2cccc(F)c2)c1)C1CCN(Cc2ccco2)CC1`: the “hERG current change (%, negative = inhibition) at 10uM” value is -67.5%. Consider `CC(=O)c1ccc(S(=O)(=O)NCCC(=O)OCC(=O)N2CCCC2=O)cc1`, for which the “hERG current change (%, negative = inhibition) at 10uM” value came to -7.6%. Turning to `CCOC(=O)CNC(=O)CSc1nnc(-c2cccc(OC)c2)n1CC`, the “hERG current change (%, negative = inhibition) at 10uM” value is on record as 7.24%.

With `CC(Oc1cccc(Cl)c1)C(=O)Nc1cc(S(=O)(=O)N2CCCCC2)ccc1N1CCOCC1` (centres unmarked), the “hERG current change (%, negative = inhibition) at 10uM” value is reported as -8.24%. Take `CNC(=O)CCc1[nH]c2ccccc2c1Sc1ccccc1`: the “hERG current change (%, negative = inhibition) at 10uM” value is recorded as 4.85%. With `O=C(Nc1ccc2ccccc2c1)c1ccc(NS(=O)(=O)c2ccc(Br)s2)cc1`, the “hERG current change (%, negative = inhibition) at 10uM” value is listed as 12%. As to `Cc1ccccc1CC1(CO)CCCN(Cc2nc(-c3cccs3)oc2C)C1` (centres unmarked), the “hERG current change (%, negative = inhibition) at 10uM” value is given as -61.1%. Take `CN(C(=O)c1cccnc1)c1nnc(-c2cnccn2)s1`: the “hERG current change (%, negative = inhibition) at 10uM” value was determined as 8.06%.
